Here are results for 66 compounds from PubChem BioAssay AID651820 (National Center for Advancing Translational Sciences (NCATS), 2012).

In all, about 340,000 compounds went through this assay and about 12,000 (3.5%) were called active. Entries that show only a call come without a potency. Inconclusive results (about 18%) are left out. The call rests on the fitted dose curve; in most records, active means well fitted inhibition curve with a large enough effect; inconclusive means small, poorly fitted or top-dose-only effect, or another doubt; inactive means no such curve, though single readings can be large or run the other way. Many of the other results were omitted from the sample, so actives are more common in it than they were.
Potency means the concentration at half of the fitted maximal effect.

The nature of this test: qHTS Assay for Inhibitors of Hepatitis C Virus (HCV). The settings on record: Huh7.5.1 HCVcc-Cre infection, luciferase reporter, 44 h; series mostly up to 41.8 µM. The procedure, abridged:
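HCVcc-Cre virus at an moi near 0.5 was added right after compound to cells cultured 4 h from seeding (1,000 cells/well). Luciferase activity was determined 44 h later, 15 min after substrate addition at RT.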
(In general: In qHTS, concentration-response curves come from the screen itself.)
Turning to `COc1ccc(S(=O)(=O)N2CCCCCC2)cc1C(=O)N(C)Cc1cccc(OC)c1OC`, the Potency entry is “inactive”.
On to `Cc1ccccc1SCC(=O)OCC(=O)N1CC(=O)Nc2ccccc21`, for which the Potency entry was “inactive”.
Under `CSc1nnc(NC(=O)c2nc(S(=O)(=O)Cc3ccc(C)cc3)ncc2Cl)s1` stands 12.6 µM (active).
As for `CCCCn1c(=S)[nH]c2ccccc2c1=O`, the entry is “inactive”; as for `O=c1[nH]c(CN2CCOCC2)nc2cc(Cl)ccc12`, “inactive”.
As for `COC(=O)Cc1nc2c(N)nc(N)nc2[nH]c1=O`, the entry is “inactive”.
For `Cc1cccc(N2CCN(C(=O)c3cnn4c(C(F)F)cc(-c5ccccc5)nc34)CC2)c1C`, the Potency result was “inactive”.
Under `O=C(NC1CCCCC1)c1cc([N+](=O)[O-])ccc1N1CCOCC1` stands “inactive”; under `CCN(CC)S(=O)(=O)c1ccc(NC(=O)c2cnc(C)cn2)cc1`, “inactive”; under `Oc1c(C=Nc2cccc3nsnc23)ccc2ccccc12`, “inactive”.
Under `NC(N)=Nc1nc(-c2ccccc2)c2cc(Cl)ccc2n1` stands 11.2 µM (active); under `Cc1csc(NC(=O)c2ccc(C)s2)n1`, “inactive”.
Under `CCOC(=O)C(=O)Nc1nc(-c2ccccc2)c(CC)s1` stands “inactive”; under `Cc1cc(C(=O)N/N=C/c2cc([N+](=O)[O-])cc(C)c2O)n[nH]1`, “inactive”; under `O=C(Nc1cc(-c2nn(CC(=O)N3CCCCC3)c(=O)c3ccccc23)ccc1N1CCOCC1)c1ccc(Cl)cc1`, “inactive”.
Turning to `Cc1ccc(C2CCN(C(=S)Nc3cccc(Cl)c3)C2)cc1` (stereo unspecified), the Potency is 12.6 µM (active).
On to `CC(C)(C)n1ncc2c(=O)n(Cc3ccc(Cl)cc3)cnc21`, for which the Potency is 11.2 µM (active).
As for `Cc1ccc(C(=O)Nc2nnc(-c3cccs3)s2)cc1C`, the entry is “inactive”.
As for `CCN(CC)CCNC(=O)Cn1cnc2sc(C)c(S(=O)(=O)N3CCOCC3)c2c1=O`, the entry is “inactive”; as for `O=C(OCCOc1ccccc1F)c1cc(S(=O)(=O)N2CCOCC2)ccc1F`, “inactive”; as for `Cc1cc(C)n(-c2nc(C(F)(F)F)nc3ccccc23)n1`, “inactive”.
As for `O=C(NNC(=O)c1ccc(-c2ccccc2)cc1)Nc1ccccc1`, the entry is “inactive”; as for `CN1CCc2nc(SC(C(=O)O)c3ccccc3)c(C#N)c(-c3cccs3)c2C1` (stereo unspecified), 10 µM (active); as for `CC1CCN(c2nc3c(c(=O)[nH]c(=O)n3C)n2CCCc2ccccc2)CC1`, “inactive”.
For `CCCCN1CC(CO)Oc2cccc(F)c2S1(=O)=O` (stereo unspecified), the Potency entry is “inactive”.
Under `CC[C@]12c3[nH]c4ccc(Cl)cc4c3CCN1C(=O)[C@@H](CC(=O)NCCCOC)C[C@@H]2C(=O)N1CCN(C(=O)c2ccco2)CC1` stands “inactive”; under `Cc1ccc(CN(C)CC(=O)Nc2cccc([N+](=O)[O-])c2)o1`, “inactive”; under `CC(=O)Nc1ccc(NC(=O)C(C)OC(=O)c2ccccc2C(=O)c2ccc(Cl)c([N+](=O)[O-])c2)cc1` (stereo unspecified), 11.2 µM (active).
`O=c1[nH]c(CCl)nc2cc(-c3ccc(Cl)cc3)sc12`: the Potency was 6.31 µM (active).
Turning to `CC1CN(Cc2ccco2)C(=S)N(c2ccccc2)C1=O` (stereo unspecified), the Potency entry is “inactive”.
Under `COc1ccc(C(=O)OCC(=O)N2CC(=O)Nc3ccccc32)cc1Br` stands “inactive”; under `Cn1c(N)c(C(=O)COC(=O)c2cccc(S(=O)(=O)N3CCOCC3)c2)c(=O)n(C)c1=O`, “inactive”; under `COc1ccc(/C=C2/CCCc3ccccc3C2=O)cc1`, “inactive”.
As for `O=C(c1ccc(S(=O)(=O)NCc2ccco2)cc1)N1CCN(c2ccccc2)CC1`, the entry is “inactive”; as for `COc1ccccc1NC1=NC(c2ccc(Cl)cc2)N=C(N)N1` (stereo unspecified), 10 µM (active).
As for `COc1ccccc1CN(C)C(=O)c1cc2ccccc2o1`, the entry is “inactive”.
Take `CCOC(=O)N1CCN(C(=O)c2ccc3c(c2)N(Cc2ccc(C)cc2)CCS3)CC1`: the Potency was 12.6 µM (active).
As for `CC(C)(C)NS(=O)(=O)NC(=O)C1=C(N2CCCC2)COC1=O`, the entry is “inactive”.
On to `CCOc1ccc(CNC(=O)C2CCCN(c3nnc(C)c4c(C)n(-c5ccccc5)nc34)C2)cc1` (stereo unspecified), for which the Potency entry is “inactive”.
As for `CN(C(=O)c1ccc(NC(=O)Cc2cccc(NC(=O)C3CCN(C(=O)c4ccccc4)CC3)c2)cc1)C1CC1`, the figure is 0.562 µM (active).
Under `CC(=O)c1c(C)[nH]c(C(=O)COC(=O)c2cccs2)c1C` stands “inactive”; under `O=C(COC(=O)c1ccc([N+](=O)[O-])o1)NC12CC3CC(CC(C3)C1)C2`, “inactive”; under `O=C(C(c1ccccc1)c1ccccc1)N1CCN(CC(O)COc2ccccc2)CC1` (stereo unspecified), “inactive”.
Under `Nc1ncnc2c1ncn2[C@@H]1O[C@H](CNS(=O)(=O)c2ccc(-c3ccno3)s2)[C@@H](O)[C@H]1O` stands “inactive”; under `O=C(OCC(=O)N1CCCC1)c1ccc(Cl)nc1`, “inactive”.
`COC(=O)C1=C(C)N(Cc2ccccc2)C(=NCCCOC(C)C)N[C@H]1c1ccccc1`: the Potency result was “inactive”.
In the case of `O=C(CSc1nc2ccccc2c(=O)n1-c1ccc(F)cc1)NC1CC1`, the Potency result is “inactive”.
Under `NN=C(NN=Cc1ccccc1)c1ccccc1` stands “inactive”; under `Cc1ccc(S(=O)(=O)N2CCN(C(=O)COC(=O)/C=C/c3cccc(Cl)c3)CC2)c(C)c1`, “inactive”; under `Cc1ccc(S(=O)(=O)CCC(=O)OCC(=O)N(C)Cc2ccccc2)cc1`, “inactive”.
Under `N#CCC(=O)Nc1ccc(C(=O)OCC(=O)Nc2sc3c(c2C#N)CCCC3)cc1` stands “inactive”; under `CN1CCN(C2Cc3ccc(Cl)cc3Sc3ccc(F)cc32)CC1` (stereo unspecified), 31.6 µM (active); under `C=CCNc1scc(-c2ccccc2)[n+]1CC=C`, “inactive”.
Under `COc1ccc(NC(=O)CC2SC(N3CCCCC3)=NC2=O)cc1OC` (stereo unspecified) stands “inactive”; under `CCCN(CC(=O)Nc1ccccc1C)C(=O)c1ccc2[nH]c3c(c2c1)CC(C)CC3` (stereo unspecified), “inactive”.
In the case of `CCCCc1ccc(NC(=O)CN2C(=O)NC(Cc3ccccc3)C2=O)cc1` (stereo unspecified), the Potency entry was “inactive”.
As for `COc1ccc(NC(=O)CN(C)C(=O)/C=C/c2cn(Cc3ccccc3)nc2-c2cccnc2)cc1`, the entry is “inactive”; as for `CCCCC(=O)Nc1nc(C)c(-c2csc(Nc3ccc(Cl)cc3)n2)s1`, 8.91 µM (active).
Turning to `Cc1cccc(C(=O)OCC(=O)Nc2sc3c(c2C#N)CCC3)c1`, the Potency entry was “inactive”.
For the compound `CCOC(=O)c1c(NC(=O)C(C)Sc2c[nH]c3ccccc23)sc2c1CCC2` (stereo unspecified), the Potency is 11.2 µM (active).
Under `COc1ccc(Br)cc1/C=N/Nc1ccc(S(=O)(=O)Nc2ccccc2C(=O)O)cc1[N+](=O)[O-]` stands “inactive”.
As for `Cc1ccc(S(=O)(=O)N2[C@@H](c3ccc(Br)cc3)C(C(=O)O)=C[C@H]2CC2CCCC2)cc1`, the entry is “inactive”.
Under `Cc1ccc(NS(=O)(=O)c2ccc(C(=O)NCCCN3CCOCC3)cc2)cc1` stands “inactive”; under `COc1ccccc1CNC(=O)CCCN1C(=O)NC2(CCCC2)C1=O`, “inactive”; under `Cn1c(=O)[nH]c(=O)c2c1nc(N1CCN(C(c3ccccc3)c3ccccc3)CC1)n2CCO`, 10 µM (active).
As to `COc1ccc2nc(NC(=O)NC3CCCCC3)sc2c1`, the Potency entry was “inactive”.
